The record followed here is PubChem BioAssay (Tox21).

Inconclusive results are not listed. A call without a number means that no potency is given here. Values without a mark were called inactive. Activity calls are given as the source filed them. The call rests on the fitted dose curve; in most records, active means well fitted activation curve with a large enough effect in the repeat runs; inconclusive means weak or mixed curves; inactive means flat fitted curve, though single readings scatter.

A short description of this experiment: A CellTox Green Cytotoxicity Assay to monitor cytotoxicity in HEK293 cells - 24 hour (AID 1224875). Further: nearly all actives have a fitted effect of over 45% in size. As to conditions: CellTox Green fluorescence; series mostly up to 76.8 µM. An outline of the steps: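 Seeding of HEK293 cells together with cytotoxicity dye preceded a 5 h incubation at 37 C/5% CO2. Test compounds in DMSO were then added and fluorescence monitored across 40 h.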
Consider `O=c1oc2c(O)c(O)cc3c(=O)oc4c(O)c(O)cc1c4c23`, for which the activity change is 21.9% [at 15.8 µM, stronger effect = higher value].
On to `Cc1nnc(SCC2=C(C(=O)O)N3C(=O)[C@@H](NC(=O)Cn4cnnn4)[C@H]3SC2)s1`, for which the Potency result is “inactive”.
On the same count and under the same terms, as for `Cc1cc(S(=O)(=O)O)c(N)cc1Cl`, the entry is “inactive”; as for `COc1cc(C)ccc1C(C)C`, “inactive”.
As for `Cc1ccsc1C(=CCCN1CCC[C@@H](C(=O)O)C1)c1sccc1C`, the Potency result was “inactive”.
On the same count and under the same terms, then `C=CC1CO1` (centres undefined), with “inactive”; and `CNCCC(Oc1ccccc1OC)c1ccccc1` (centres undefined), with “inactive”.
As to `FC(F)(F)C(F)(F)C(F)(F)C(F)(F)C(F)(F)C(F)(F)C(F)(F)C(F)(F)Br`, the Potency result was “inactive”.
`CCN(CC)C(=O)N(CC)CC`: the Potency result is “inactive”.
Take `CN(CC1(C)CCCO1)S(=O)(=O)c1ccc(Cl)c(S(N)(=O)=O)c1` (centres undefined): the Potency result was “inactive”.
Turning to `O=CCCc1ccccc1`, the Potency entry was “inactive”.
For the molecule `CN1C(=O)CC(c2ccccc2)C1=O` (centres undefined), the Potency result is “inactive”.
Turning to `CCCN(CCC)C(=O)C(CCC(=O)O)NC(=O)c1ccccc1` (centres undefined), the Potency result is “inactive”.
In the case of `CC(=O)Nc1ccc(C)c(Cl)c1`, the Potency entry is “inactive”.
Same read-out and setting: as for `CCCCN1C[C@H](O)[C@@H](O)[C@H](O)[C@H]1CO`, the entry is “inactive”; as for `Cc1cccc(C)c1NC(=O)CN1CCCCCC1`, “inactive”.
For `CO[C@@]1(NC(=O)CSCC#N)C(=O)N2C(C(=O)O)=C(CSc3nnnn3C)CS[C@@H]21`, the Potency entry is “inactive”.
Regarding `FC(F)(F)C(Cl)(Cl)Cl`, the Potency entry is “inactive”.
With `CCC(=O)Nc1ccc(O)cc1`, the Potency entry was “inactive”.
The same measure, in the same setting: as for `N#Cc1ccc(C(c2ccc(C#N)cc2)n2cncn2)cc1`, the entry is “inactive”; as for `CCOc1ccc2nc(N)sc2c1`, “inactive”; as for `Cc1ccc([N+](=O)[O-])cc1Cl`, “inactive”.
For the molecule `CCCCCCC`, the Potency entry is “inactive”.
The same measure, in the same setting: then `CCc1cc(Cl)c(OC)c(C(=O)NC[C@@H]2CCCN2CC)c1O`, with “inactive”; and `CC(C)O`, with “inactive”; and `CC(CNC1CCCCC1)OC(=O)c1ccccc1` (centres undefined), with “inactive”.
The same measure, in the same setting: then `CC(=O)OC1C2(C)CCC(C2)C1(C)C` (centres undefined), with “inactive”.
On the same count and under the same terms, as for `COc1ccc(S(=O)(=O)Nc2nnc(CC(C)C)s2)cc1`, the entry is “inactive”.
Take `NC/C=C/C(=O)O`: the Potency entry is “inactive”.
On the same count and under the same terms, then `C1CSCCS1`, with “inactive”; and `C[C@]12C(=O)OC(=O)[C@H]1[C@H]1C=C[C@@H]2C1`, with “inactive”.
The same measure, in the same setting: then `OCCN(CCO)CCN(CCO)CCO`, with “inactive”; and `O=S(=O)(O)C(F)(F)F`, with “inactive”; and `CC(C)NCC(O)COc1ccc(CCOCC2CC2)cc1` (centres undefined), with “inactive”.
Same read-out and setting: then `NC1=NCC2c3ccccc3Cc3ccccc3N12` (centres undefined), with “inactive”; and `CC(C)(CO)[C@@H](O)C(=O)NCCC(=O)O`, with “inactive”; and `CCCCNC(=S)NCCCC`, with “inactive”.
With `CC(C)CCCCCCc1ccc(OCCOCCO)cc1`, the Potency result was “inactive”.
Same read-out and setting: then `CC(=O)O[C@H]1CC[C@@]2(C)C(=CC[C@@H]3[C@@H]2CC[C@]2(C)C(C(C)=O)=CC[C@@H]32)C1`, with “inactive”.
